Measured values published in PubChem BioAssay.
Calls of active or inactive are those of the source.

Assays:
[1] = binders of probe aFSTL3 on microarray, primary screen, stem cell growth factor project, biochemical, small-molecule microarray, fluorescence 635/667 (AID 1064); conditions: higher = more signal;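 also: measures binding of the biotinylated anti-FSTL3 antibody to printed compounds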
[2] = binders from COS7 lysate, DM2A8 probe, primary screen, torsin A project, cell lysate, small-molecule microarray, fluorescence 635/667 (AID 1065); conditions: higher = more signal, COS7 lysate expressing mutant human TOR1A
[3] = binders of probe aFGF2 on microarray, primary screen, stem cell growth factor project, biochemical, small-molecule microarray, fluorescence 635/667 (AID 1067); conditions: higher = more signal;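 also: measures binding of biotinylated aFGF2 protein to printed compounds on slides; z-score merges feature fluorescence and signal-to-noise across triplicate slides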
[4] = binders of probe aFGF10 on microarray, primary screen, stem cell growth factor project, biochemical, small-molecule microarray, fluorescence 635/667 (AID 1071); conditions: higher = more signal;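 also: score merges 667 nm spot intensity and signal to noise from triplicate slides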
[5] = target: Neurogenic locus notch homolog protein 2 (Homo sapiens) (UniProt Q04721); assay: Notch2 binders on small-molecule microarrays, primary screen, biochemical, small-molecule microarray, 635 nm fluorescence, stem cell growth factors (AID 1073); conditions: Notch2 binding, higher = more signal
[6] = target: Pro-neuregulin-1, membrane-bound isoform (Homo sapiens) (UniProt Q02297); assay: NRG1 binders on small-molecule microarrays, primary screen, psychiatric disease protein project, biochemical, small-molecule microarray, fluorescence 635/667 (AID 1075); conditions: NRG1 binding, 635 nm fluorescence, higher = more signal;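 also: score combines 667 nm spot fluorescence with signal to noise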
[7] = system: Neuregulin-1 EGF-like domain; assay: binders of neuregulin-1 EGF-like domain, primary screen, biochemical, small-molecule microarray, 635 nm fluorescence (AID 1081); conditions: small-molecule microarray binding, higher = more signal;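 also: binding of the protein to compounds printed on small-molecule microarray slides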
[8] = FRG1 promoter luciferase signal modulators, primary screen, FRG1 inhibition for FSHD, cell-based, C2C12 myotubes, firefly/Renilla luciferase, luminescence (AID 1084); conditions: higher = more signal, called active from +8 up or from −8 down
[9] = binders of probe aFST on microarray, primary screen, stem cell growth factor project, biochemical, small-molecule microarray, fluorescence 635/667 (AID 1086); conditions: higher = more signal;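 also: score merges 667 nm fluorescence with signal-to-noise of each printed compound spot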
[10] = binders of probe aHhip on microarray, primary screen, stem cell growth factor project, biochemical, small-molecule microarray, fluorescence 635/667 (AID 1087); conditions: higher = more signal;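 also: score merges spot fluorescence at 667nm with spot signal to noise ratio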
[11] = system: PRMT1 (protein arginine N-methyltransferase 1); assay: PRMT1 binders on small-molecule microarrays, primary screen, biochemical, small-molecule microarray, 635 nm fluorescence (AID 1088); conditions: small-molecule microarray binding, higher = more signal;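 also: binding of Prmt1 protein to compounds spotted on small-molecule microarray slides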
[12] = yeast growth modulation, basal conditions, primary screen, YJM789 clinical isolate, OD600, 24 h (AID 1089);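 also: growth of clinical yeast isolate S. cerevisiae YJM 789 seeded 1000 cells per well; test concentration not given here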; conditions: S. cerevisiae YJM789 growth, higher = more signal, called active from +8 up or from −8 down
[13] = fission yeast growth modulation, primary screen, strain 972, OD600, 24 h, no modulator (AID 1090);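 also: basal condition with compound alone and no growth modifier present; test concentration not given here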; conditions: S. pombe 972 growth, higher = more signal, called active from +8 up or from −8 down
[14] = S. cerevisiae growth modulation with rapamycin, primary screen, strain BY4716, OD600, 96 h (AID 1091); conditions: higher = more signal, called active from +8 up or from −8 down; also: test concentration not given here
[15] = target: Torsin-1A-interacting protein 2 (Homo sapiens) (UniProt Q8NFQ8); assay: LULL1 binders on small-molecule microarray, primary screen, cell lysate, human LULL1 lysate, 635/667 nm fluorescence (AID 1092); conditions: hLULL1 lysate binding, 635 nm fluorescence, higher = more signal;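 also: probe is lysate of COS7 cells overexpressing human LULL1; score merges per-feature 667 nm fluorescence with signal-to-noise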
[16] = E. coli growth modulation, two-sided OD650, primary screen, E. coli filamentation project, strain DRC41, 24 h (AID 1093); conditions: OD650, 24 h, higher = more signal, called active from +8 up or from −8 down;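 also: MC1000 strain lacking acrAB efflux and sulA so SOS filamentation is blocked; test concentration not given here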
[17] = small-molecule microarray binders of probe aLefty2, primary screen, biochemical, biotinylated probe, 635/667 nm fluorescence (AID 1094); conditions: higher = more signal;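 also: score merges spot fluorescence near 667 nm with spot signal-to-noise ratio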
[18] = system: Noggin (protein binding on small-molecule microarray); assay: Noggin binders on small-molecule microarray, primary screen, biochemical, 635/667 nm fluorescence (AID 1095); conditions: 635 nm fluorescence, higher = more signal;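 also: score merges 667 nm feature fluorescence with signal to noise over triplicate slides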
[19] = target: Neurogenic locus notch homolog protein 3 (Homo sapiens) (UniProt Q9UM47); assay: NOTCH3 binders on small-molecule microarray, primary screen, biochemical, 635/667 nm fluorescence (AID 1096); conditions: NOTCH3 binding, 635 nm fluorescence, higher = more signal
[20] = small-molecule microarray binders of probe aEGFR, primary screen, biochemical, biotinylated probe, 635/667 nm fluorescence (AID 1097); conditions: higher = more signal;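 also: probe is a biotinylated anti-EGFR antibody binding compounds printed on slides; score combines fluorescence near 667 nm and signal to noise of each spot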

Sequence of Neurogenic locus notch homolog protein 3 (Homo sapiens) (Q9UM47 whole entry, looked up): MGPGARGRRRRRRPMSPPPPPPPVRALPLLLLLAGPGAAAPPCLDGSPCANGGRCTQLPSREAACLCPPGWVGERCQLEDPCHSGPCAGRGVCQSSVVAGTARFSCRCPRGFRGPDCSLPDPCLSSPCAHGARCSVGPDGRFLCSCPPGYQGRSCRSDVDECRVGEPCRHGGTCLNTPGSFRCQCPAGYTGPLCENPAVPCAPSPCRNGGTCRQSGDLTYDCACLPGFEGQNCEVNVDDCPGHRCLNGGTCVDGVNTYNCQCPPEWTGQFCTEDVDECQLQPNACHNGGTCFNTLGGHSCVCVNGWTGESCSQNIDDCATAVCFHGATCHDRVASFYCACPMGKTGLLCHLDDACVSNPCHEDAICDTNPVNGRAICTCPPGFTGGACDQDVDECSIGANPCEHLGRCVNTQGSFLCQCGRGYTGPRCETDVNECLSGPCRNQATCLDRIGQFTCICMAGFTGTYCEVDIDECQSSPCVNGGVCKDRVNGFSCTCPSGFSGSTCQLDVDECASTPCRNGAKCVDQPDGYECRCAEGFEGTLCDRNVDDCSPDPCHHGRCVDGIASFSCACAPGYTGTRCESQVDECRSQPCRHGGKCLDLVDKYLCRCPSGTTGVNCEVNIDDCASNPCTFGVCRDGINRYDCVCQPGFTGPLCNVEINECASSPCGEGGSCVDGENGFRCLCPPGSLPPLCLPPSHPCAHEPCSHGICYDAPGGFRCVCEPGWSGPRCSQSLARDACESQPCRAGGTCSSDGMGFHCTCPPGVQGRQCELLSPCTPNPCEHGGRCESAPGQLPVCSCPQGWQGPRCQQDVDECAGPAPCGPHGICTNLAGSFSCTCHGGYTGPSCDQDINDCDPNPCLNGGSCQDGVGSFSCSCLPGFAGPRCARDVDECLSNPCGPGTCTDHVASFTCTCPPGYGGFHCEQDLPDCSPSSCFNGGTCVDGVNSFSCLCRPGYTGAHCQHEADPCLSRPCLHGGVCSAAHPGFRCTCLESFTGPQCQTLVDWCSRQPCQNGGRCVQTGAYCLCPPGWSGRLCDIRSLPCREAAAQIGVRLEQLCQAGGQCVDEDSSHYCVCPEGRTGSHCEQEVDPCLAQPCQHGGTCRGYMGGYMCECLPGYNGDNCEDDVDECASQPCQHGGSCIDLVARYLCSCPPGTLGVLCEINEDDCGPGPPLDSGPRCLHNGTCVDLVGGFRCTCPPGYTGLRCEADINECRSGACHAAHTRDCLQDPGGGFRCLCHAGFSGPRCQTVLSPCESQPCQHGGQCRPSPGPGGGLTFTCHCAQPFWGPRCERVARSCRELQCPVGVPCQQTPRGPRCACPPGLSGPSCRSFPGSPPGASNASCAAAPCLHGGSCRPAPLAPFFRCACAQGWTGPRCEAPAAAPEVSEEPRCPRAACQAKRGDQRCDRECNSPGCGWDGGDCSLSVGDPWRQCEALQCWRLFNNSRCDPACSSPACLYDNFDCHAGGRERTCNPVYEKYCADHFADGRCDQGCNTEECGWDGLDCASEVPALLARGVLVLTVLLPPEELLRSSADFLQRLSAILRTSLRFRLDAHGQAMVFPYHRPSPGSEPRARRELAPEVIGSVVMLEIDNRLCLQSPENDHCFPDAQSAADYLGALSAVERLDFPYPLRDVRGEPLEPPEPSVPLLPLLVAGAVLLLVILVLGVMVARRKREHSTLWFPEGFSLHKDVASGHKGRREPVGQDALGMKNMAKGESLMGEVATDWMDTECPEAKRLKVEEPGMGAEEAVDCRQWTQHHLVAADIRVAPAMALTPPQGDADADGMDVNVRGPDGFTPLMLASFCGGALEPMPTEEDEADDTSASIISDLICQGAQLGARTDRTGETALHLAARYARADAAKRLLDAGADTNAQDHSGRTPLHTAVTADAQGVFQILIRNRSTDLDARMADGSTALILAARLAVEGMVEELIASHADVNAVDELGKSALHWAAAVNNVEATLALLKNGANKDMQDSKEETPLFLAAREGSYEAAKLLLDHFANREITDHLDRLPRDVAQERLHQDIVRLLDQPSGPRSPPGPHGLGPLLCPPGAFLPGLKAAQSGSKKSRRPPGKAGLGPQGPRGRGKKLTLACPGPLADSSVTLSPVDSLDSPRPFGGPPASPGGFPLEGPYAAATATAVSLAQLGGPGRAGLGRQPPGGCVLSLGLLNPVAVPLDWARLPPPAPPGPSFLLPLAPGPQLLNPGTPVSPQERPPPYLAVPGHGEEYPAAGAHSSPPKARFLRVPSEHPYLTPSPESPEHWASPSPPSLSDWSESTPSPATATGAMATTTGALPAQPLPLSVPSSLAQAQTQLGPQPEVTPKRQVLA
Sequence of Torsin-1A-interacting protein 2 (Homo sapiens) (Q8NFQ8 whole entry, looked up): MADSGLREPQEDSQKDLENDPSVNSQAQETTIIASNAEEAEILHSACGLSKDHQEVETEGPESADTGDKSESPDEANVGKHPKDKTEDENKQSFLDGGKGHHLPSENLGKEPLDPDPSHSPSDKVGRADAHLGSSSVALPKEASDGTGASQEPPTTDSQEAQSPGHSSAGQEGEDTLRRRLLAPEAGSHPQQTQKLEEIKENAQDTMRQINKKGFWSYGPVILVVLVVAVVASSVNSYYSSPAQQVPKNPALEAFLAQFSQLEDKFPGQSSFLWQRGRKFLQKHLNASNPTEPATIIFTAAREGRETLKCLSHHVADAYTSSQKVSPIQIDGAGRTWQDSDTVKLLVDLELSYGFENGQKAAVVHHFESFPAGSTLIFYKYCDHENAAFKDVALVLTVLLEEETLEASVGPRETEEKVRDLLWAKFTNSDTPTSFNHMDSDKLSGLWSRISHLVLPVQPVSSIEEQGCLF
Sequence of Pro-neuregulin-1, membrane-bound isoform (Homo sapiens) (Q02297 whole entry, looked up, the tested form may be a part, canonical isoform): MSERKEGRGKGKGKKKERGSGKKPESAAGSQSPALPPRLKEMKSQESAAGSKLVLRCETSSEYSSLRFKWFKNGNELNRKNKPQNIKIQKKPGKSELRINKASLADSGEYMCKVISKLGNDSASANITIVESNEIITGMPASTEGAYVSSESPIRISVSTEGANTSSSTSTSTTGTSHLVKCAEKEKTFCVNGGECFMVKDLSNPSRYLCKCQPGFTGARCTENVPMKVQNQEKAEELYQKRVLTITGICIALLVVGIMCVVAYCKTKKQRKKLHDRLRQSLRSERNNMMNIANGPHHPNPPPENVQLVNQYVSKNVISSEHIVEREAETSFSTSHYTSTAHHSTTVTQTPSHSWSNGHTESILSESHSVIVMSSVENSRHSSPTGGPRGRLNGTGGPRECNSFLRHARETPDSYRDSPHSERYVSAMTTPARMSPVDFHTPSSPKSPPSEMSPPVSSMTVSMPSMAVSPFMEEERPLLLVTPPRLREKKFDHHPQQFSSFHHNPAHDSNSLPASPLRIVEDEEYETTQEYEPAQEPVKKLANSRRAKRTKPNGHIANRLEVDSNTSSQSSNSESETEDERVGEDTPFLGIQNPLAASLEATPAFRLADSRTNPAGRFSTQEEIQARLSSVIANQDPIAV

Compound	composite z-score [1]	composite z-score [2]	composite z-score [3]	composite z-score [4]	composite z-score [5]	composite z-score [6]	composite z-score [7]	z-score [8]	composite z-score [9]	composite z-score [10]	composite z-score [11]	z-score [12]	z-score [13]	z-score [14]	composite z-score [15]	z-score [16]	composite z-score [17]	composite z-score [18]	composite z-score [19]	composite z-score [20]
Cn1cccc1C(O)C1C=CC2C(=O)NC(=O)C2N1Nc1ccc(Cl)cc1Cl (stereo not given)	0.435	0.263	0.167	0.68	1.68	2.04	1.15	0.978 (inactive)	1.92	0.107	1.04	-0.477 (inactive)	-1.81 (inactive)	-0.356 (inactive)	3.52	-2.82 (inactive)	0.673	0.405	1.05	0.0201
COc1ccc(-c2cc3c(c(CCc4ccccc4)n2)[Si](C(C)C)(C(C)C)OC3)cn1	-0.33	0.239	-0.0537	0.0473	0.247	-0.352	0.197	0.943 (inactive)	0.21	0.113	-0.876	0.275 (inactive)	-0.726 (inactive)	0.333 (inactive)	0.781	-0.43 (inactive)	-0.248	0.325	0.312	-0.0828
C=C(C(=O)CC[C@@H](OC(C)=O)c1ccc(CO)o1)C(C)C	-0.0468	-0.0472	-0.08	0.114	0.17	-0.116	0.0816	0.776 (inactive)	-0.105	0.0749	1.2	-2.4 (inactive)	-0.357 (inactive)	-0.561 (inactive)	0.288	0.331 (inactive)	-0.186	1.28	0.982	-0.15
CCOC(=O)C1CCCCN1 (stereo not given)	0.267	0.0953	0.119	0.989	0.931	0.153	0.765	-0.102 (inactive)	0.74	1.96	1.08	-0.0725 (inactive)	0.438 (inactive)	0.363 (inactive)	1.16	-0.0508 (inactive)	0.697	0.458	0.738	0.641
O=C(N1CCCCC1)[C@@]1(CCS(=O)(=O)c2ccccc2)COC(c2ccc(OCCCO)cc2)=N1	1.02	1.92	0.237	0.253	1.03	1.06	1.32	-3.51 (inactive)	0.937	0.0972	1.54	-0.612 (inactive)	-1.25 (inactive)	-0.0556 (inactive)	2.84	1.23 (inactive)	0.369	1.04	0.841	0.219
C#CCN([C@@H](Cc1ccc(O)cc1)C(=O)OC)[C@@H](/C=C/C1CC1)[C@H](O)Cc1ccccc1	0.164	-0.112	-0.0732	-0.37	-0.791	-0.737	0.356	-3.55 (inactive)	-0.09	-0.337	0.0371	-0.686 (inactive)	-4.05 (inactive)	0.417 (inactive)	-0.0965	-1.17 (inactive)	-0.241	0.0698	0.337	-0.13
COC(=O)c1nc2oc1CC[C@@H](CO)NC(=O)N(C)Cc1cnnn1C[C@H](Cc1ccccc1)NC2=O	-0.195	-0.328	-0.062	-0.135	-0.444	0.243	0.434	-0.988 (inactive)	-1.08	-0.314	0.0909	-1.04 (inactive)	0.127 (inactive)	-0.335 (inactive)	0.715	1.27 (inactive)	-0.331	0.419	-0.139	-0.287
CC(CO)N1C(=O)[C@@H]2[C@H]3C(=O)OCC=C[C@H]3OC23C=CCN(CCN2CCOCC2)C(=O)[C@@H]13 (stereo not given in full)	-0.979	-0.0708	-0.203	-0.362	-0.256	-0.718	0.284	1.03 (inactive)	-0.0558	-0.539	0.658	-0.792 (inactive)	-0.968 (inactive)	-0.268 (inactive)	-0.986	-0.909 (inactive)	-0.33	0.169	0.0282	-0.0828
O=C(CS)NCCCCCNC(=O)[C@@H]1C[C@@H]2C(=O)N3CCC[C@H]3C(=O)N2[C@@H]1c1cccc(OCCO)c1	0.511	1.59	-0.106	0.051	-0.377	1.19	1.43	0.174 (inactive)	-0.599	-0.166	1.07	0.147 (inactive)	0.793 (inactive)	-0.153 (inactive)	2.74	-1.01 (inactive)	-0.0998	0.102	0.0995	-0.0828
Cc1ccc(S[C@]2(C(=O)NCC(F)(F)F)CC(=O)N(C3CCCCC3)[C@@H]2c2ccc(CO)cc2I)cc1	-0.203	0.0659	0.0464	0.594	1.18	0.405	1.18	-2.91 (inactive)	0.233	0.213	1.54	-0.332 (inactive)	-0.692 (inactive)	1.23 (inactive)	2.82	0.312 (inactive)	0.171	0.456	1.14	0.0516
NC(=O)N1C(=O)C2C(C1=O)C1C=C(CCCO)C2C(c2cccs2)N1Cc1cccc(OC(F)(F)F)c1 (stereo not given)	-0.206	0.118	-0.0715	0.354	0.009	1.03	0.753	-1.02 (inactive)	0.0646	-0.0994	1.2	-0.367 (inactive)	-1.7 (inactive)	-0.967 (inactive)	1.77	0.56 (inactive)	-0.123	0.329	0.511	0.0625
CN(C)CCCNC(=O)[C@@H]1c2ccccc2C(=O)N(Cc2ccccc2Cl)[C@H]1c1ccc(CO)cc1	-0.126	0.542	-0.19	0.069	-0.243	0.261	-0.0724	-1.96 (inactive)	-0.177	-0.19	0.226	-0.34 (inactive)	-1.32 (inactive)	-1.04 (inactive)	2.25	0.596 (inactive)	-0.295	-0.611	-0.247	0.0733
CC[C@H]1C2=C3C(CC[C@H]4C(OCc5ccc(F)cc5C(F)(F)F)OC[C@](C)([C@@H]34)N(C(=O)OC(C)(C)C)C2)C(COC)C1COC (stereo not given in full)	-0.117	-0.281	0.0253	0.0921	0.84	0.336	-0.0151	1.18 (inactive)	0.857	-0.329	-0.728	0.242 (inactive)	0.78 (inactive)	0.153 (inactive)	1.68	-0.773 (inactive)	0.0392	-0.207	0.949	-0.113
COCCCNC(=O)[C@@]1(Cc2ccccc2N=[N+]=[N-])N=C(c2ccc(OCCCO)cc2)O[C@H]1c1ccccc1	0.6	2.55	0.153	0.904	0.629	1.38	1.17	-1.98 (inactive)	0.404	0.212	1.55	-0.22 (inactive)	-1.17 (inactive)	0.388 (inactive)	3.1	0.478 (inactive)	0.0894	0.923	0.74	-0.096
CN1C(=O)C2C=CC(C(O)c3ccc(F)cc3)N(Nc3ccccc3)C2C1=O (stereo not given)	-0.12	-0.286	-0.0222	0.208	1.24	1.35	1.34	-0.604 (inactive)	0.862	-0.215	0.225	0.397 (inactive)	1.08 (inactive)	1.97 (inactive)	3.69	-1.2 (inactive)	0.085	0.447	1.02	0.0034
Cc1ccc(S[C@]2(C(=O)NCC(F)(F)F)CC(=O)N(Cc3ccccc3C(F)(F)F)[C@@H]2c2ccc(CO)cc2I)cc1	0.52	-0.893	-0.157	-0.954	-1.15	-0.12	0.124	-1.24 (inactive)	-0.818	-0.236	-0.987	-1.54 (inactive)	-2.79 (inactive)	1.65 (inactive)	0.779	0.625 (inactive)	-0.072	-0.859	-1.45	-0.254
[N-]=[N+]=NCc1ccccc1[C@H]1OC(c2ccc(OCCCO)cc2)=N[C@@]1(CCS(=O)(=O)c1ccccc1)C(=O)N1CCCCC1	0.974	1.28	0.248	0.4	1.51	1.79	1.33	0.225 (inactive)	1.42	-0.191	1.55	0.341 (inactive)	-0.0527 (inactive)	3.75 (inactive)	3.34	-0.334 (inactive)	0.574	0.876	0.992	0.283
COC(=O)[C@@]1(Cc2ccccc2)[C@@H]2C(=CC(=O)[C@H]2CC(=O)C(=O)N(C)C)CN1C(=O)c1ccccc1	0.152	-0.0069	0.305	1.21	1.39	1.98	1.32	-1.26 (inactive)	0.962	0.113	0.777	-1.06 (inactive)	0.378 (inactive)	-0.251 (inactive)	3.22	0.844 (inactive)	0.262	-0.434	1.06	0.156
COC(=O)C(CC#Cc1ccc2c(c1)[C@]1(C(=O)N2)[C@H](c2ccccc2OCCO)N2[C@H](c3ccccc3)[C@H](c3ccccc3)OC(=O)[C@H]2[C@@H]1C(=O)NC[C@H](O)c1ccccc1)C(=O)OC	-0.881	0.711	-0.0307	0.767	0.982	1.36	1.25	-1.42 (inactive)	-0.158	-0.4	1.54	2.51 (inactive)	1.32 (inactive)	4.78 (inactive)	3.25	0.282 (inactive)	-0.324	1.1	1.04	-0.147
CCCCCCc1nc(C2CC2)cc2c1[Si](C(C)C)(C(C)C)O[C@H]2c1ccccc1	0.0483	0.122	-0.0286	0.698	0.516	-0.37	-0.903	-0.136 (inactive)	0.177	-0.0618	-0.147	-0.746 (inactive)	-0.575 (inactive)	-0.513 (inactive)	-0.624	-1.28 (inactive)	-0.0798	0.639	0.356	0.0122
